Bioassay records as filed in PubChem BioAssay.
Tau fibril ThT: tau fibrillization inhibition (ThT binding); P10636; Potency, µM (series often up to 57.4 µM), for inactives: at the highest dose activity, negative = inhibition, most hits filed as inhibitors; hit rate 2.1% among 270,000; recombinant tau K18 P301L, heparin-induced fibrillization, ThT fluorescence; AID 1460; further: nearly all actives have a fitted effect of over 55% in size
Target sequence (P10636 561-689 P618L limits assumed): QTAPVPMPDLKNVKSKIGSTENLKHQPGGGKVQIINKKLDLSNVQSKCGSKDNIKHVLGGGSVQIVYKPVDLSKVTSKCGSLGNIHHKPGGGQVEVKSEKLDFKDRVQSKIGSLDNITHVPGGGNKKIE
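Heparin-induced fibrillization of the P301L-mutant K18 repeat-domain fragment of human tau was followed by ThT binding in quantitative high-throughput format.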
TexasRed fluor: alters Texas Red total fluorescence, flagging assay interference | TRb/SRC2 Texas Red total fluorescence interference | Potency, µM (doses to about 106 µM), inactives show at the highest dose fluorescence change, negative = quenching | hit rate 0.29% among 280,000 | AID 1479; active means well fitted curve in either direction with a large enough effect; inconclusive means small, poorly fitted or top-dose-only effect
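Flags fluorescent or light-absorbing compounds by total fluorescence, S + 2P, at 555 nm excitation and 632 nm emission. Mixture: 20 nM Texas Red SRC2 peptide, 0.6 uM human TRb LBD, 1 uM T3, 5% DMSO; compound exposure 5 h at ambient temperature.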
Tau FP inhib: tau fibrillization inhibition (FP); P10636; K18 P301L tau heparin fibrillization, Alexa594 FP, 6 h; Potency, µM (doses to about 57.7 µM), without a hit: at the top dose activity, negative = inhibition, hits mostly inhibitors; hit rate 0.39% among 280,000; AID 1468; further: nearly all actives have a fitted effect of over 55% in size
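Compound effects on tau fibrillization are measured by Alexa 594 fluorescence polarization (ex 555, em 632 nm). K18 P301L tau is used at 15 uM with 0.24 uM labeled tracer, and 20 uM heparin induces aggregation over 6 hr at 37 C.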
Tau fluor counter: counter-screen for tau fibril formation inhibitors. Potency, µM (highest dose often 57.7 µM), inactives show at the top dose activity change, negative = decrease. tau K18 P301L (four-repeat tau fragment) Alexa594 fluorescence, heparin fibrillization. hit rate 0.93% among 280,000; further: nearly all actives have a fitted effect of over 55% in size
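Human K18 P301L tau (15 uM unlabeled plus 0.24 uM Alexa 594-labeled, final) in 100 mM sodium acetate pH 7 was mixed with compound and 20 uM heparin and incubated 6 hr at 37 C.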
TRb SRC2 PPI: inhibitors of human thyroid hormone receptor beta-SRC2 interaction. P10828. TRbeta-SRC2 peptide binding, fluorescence polarization; receptor liganded with 1 µM T3. Potency, µM (top dose mostly 106 µM), without a hit: top-dose activity change, negative = inhibition, usual class: inhibitors. hit rate 0.065% among 280,000. AID 1469;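 further: plate controls were bound peptide for no effect and peptide without receptor for full effect; nearly all actives have a fitted effect of over 50% in size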
Target sequence (P10828 whole entry, looked up): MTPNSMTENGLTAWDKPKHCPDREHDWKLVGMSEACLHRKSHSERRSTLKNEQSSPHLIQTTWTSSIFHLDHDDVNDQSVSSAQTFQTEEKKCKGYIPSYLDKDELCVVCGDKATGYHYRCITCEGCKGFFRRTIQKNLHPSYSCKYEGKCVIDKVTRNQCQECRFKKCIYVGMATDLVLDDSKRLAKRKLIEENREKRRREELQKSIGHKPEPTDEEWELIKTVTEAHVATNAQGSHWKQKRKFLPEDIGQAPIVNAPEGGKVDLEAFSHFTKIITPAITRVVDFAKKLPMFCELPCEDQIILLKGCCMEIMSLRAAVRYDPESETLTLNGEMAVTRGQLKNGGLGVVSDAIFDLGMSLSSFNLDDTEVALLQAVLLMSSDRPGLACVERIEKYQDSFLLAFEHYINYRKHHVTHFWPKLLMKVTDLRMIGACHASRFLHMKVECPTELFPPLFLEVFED
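Polarization signal, normalized between peptide-alone and full complex controls, measured compound effects on T3-liganded human TRb LBD (0.6 uM) binding 20 nM Texas Red SRC2 peptide after 5 hr.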
RGS12 GoLoco inh: RGS12 GoLoco-Gai1 interaction inhibition; P63096; Gai1:RGS12 GoLoco peptide FP, rhodamine, 10 min; Potency, µM (highest dose often 61.6 µM), for the others: at the top dose activity, negative = inhibition, usual class: inhibitors; hit rate 0.44% among 230,000; active means well fitted inhibition curve with a large enough effect, not every such curve was filed as active; inactive means no such curve, though single readings can be large or run the other way; further: nearly all actives have a fitted effect of over 30% in size
* marks the source's active call; other numbers are inactive results; ? = inconclusive; · = no result given; [ ] = remark or other dose. A selection: hits, their analogues and other compounds. The true share with any hit is near 3.2%. Unless noted, the call rests on the fitted dose curve; in most records, active means well fitted curve in the direction sought with a large enough effect; inconclusive means small, poorly fitted or top-dose-only effect, or another doubt; inactive means no such curve, though single readings can be large; an effect the other way counts as inactive or inconclusive. Unless noted, on the % scale 0 is the no-effect control and ±100 the full control effect; potency means the concentration at half of the fitted maximal effect.

SMILES	Tau fibril ThT	TexasRed fluor	Tau FP inhib	Tau fluor counter	TRb SRC2 PPI	RGS12 GoLoco inh
CC(=O)OCC(NC(=O)C(C)NC(=O)OC(C)(C)C)C1OC(n2cc(F)c(=O)[nH]c2=O)C(OC(C)=O)C1OC(C)=O (stereo unspecified)	·	-2.3%	·	·	-4.9%	·
CC(C)C(NS(=O)(=O)c1c(Cl)cccc1Cl)C(=O)OCC(=O)c1c[nH]c2ccccc12 (stereo unspecified)	5.3%	0.0%	?	8.91µM*[quencher]	20.6%	18.4%
Cc1cccc(C2=N[C@@H](Cc3ccccc3)CO2)c1	-18.6%[126 µM]	-3.9%[201 µM]	-0.4%[126 µM]	-19.7%[126 µM]	-7.0%[201 µM]	9.1%[88.7 µM]
CCc1cccc2cc3c(N)c(C(=O)Nc4ccc(S(=O)(=O)N5CCCC5)cc4)sc3nc12	5.62µM*	3.0%	?	?	1.7%	27.2%
COc1ccc(NCc2cc3cc4c(cc3n(CC(=O)Nc3ccc(C)cc3)c2=O)OCO4)cc1	-22.1%	-1.7%	?	22.4µM*[quencher]	-2.3%	·
O=C(Nc1cccc(F)c1)c1ccc2c(c1)N(Cc1ccccc1)C(=O)c1ccccc1S2(=O)=O	5.2%	-0.5%	14.1µM*	?	5.2%	·
CC[C@H](C)[C@H](NC(=O)[C@@H]1CCCN1C(=O)[C@H](Cc1cnc[nH]1)NC(=O)[C@@H](NC(=O)[C@H](Cc1ccc(O)cc1)NC(=O)[C@@H](NC(=O)[C@H](CCCN=C(N)N)NC(=O)CNC)C(C)C)[C@@H](C)CC)C(=O)O	·	2.2%	·	·	2.3%	·
CCCN1CCc2c(sc(NC(=S)NC(=O)c3ccccc3)c2C#N)C1	15.8µM*	-3.8%	2.3%	?	-2.5%	64.2%
CC(C)C[C@H](NC(=O)[C@H](CCCCN)NC(=O)[C@H](CCC(N)=O)NC(=O)[C@H](Cc1cnc[nH]1)NC(=O)[C@H](Cc1cnc[nH]1)NC(=O)[C@@H](N)C(C)C)C(=O)N[C@H](C(=O)N[C@@H](Cc1ccccc1)C(=O)N[C@@H](Cc1ccccc1)C(=O)N[C@@H](C)C(=O)N[C@@H](CCC(=O)O)C(=O)N[C@@H](CC(=O)O)C(=O)N[C@H](C(=O)NCC(=O)N[C@@H](CO)C(=O)N[C@@H](CC(N)=O)C(=O)N[C@@H](CCCCN)C(=O)O)C(C)C)C(C)C	·	3.1%	·	·	7.3%	·
NC(C(=O)O)c1cccc(O)c1 (stereo unspecified)	10.4%	-1.2%	-0.8%	-2.9%	-3.3%	6.2%
C[C@H]1[C@H](O)[C@@H](C)C=CC=CC=CC=CC=CC=CC=C[C@H](O[C@@H]2O[C@@H](C)[C@H](O)[C@@H](N)[C@@H]2O)C[C@@H]2O[C@](O)(C[C@@H](O)C[C@@H](O)[C@@H](O)CC[C@@H](O)C[C@@H](O)CC(=O)O[C@H]1C)C[C@H](O)[C@H]2C(=O)O	·	·	·	·	·	29.4%[14.2 µM]
CN(C)c1ccc(N2CN=C3SCC(=O)N3C2)cc1	5.01µM*	?	12.6µM*	?	15.8µM*	-0.7%
Cc1snc(SCC(=O)c2ccc([N+](=O)[O-])cc2)c1C#N	14.1µM*	-6.0%	?	-26.3%	-7.4%	14.1µM*
Nc1nc(-c2ccccc2)c(N=Nc2ccccc2Cl)s1	5.01µM*	-1.4%	?	4.47µM*[quencher]	-0.5%	2.2%
CCC(=O)O[C@H]1C(O[C@@H]2C(C)[C@H](O[C@H]3C[C@@](C)(OC)C(O)C(C)O3)C(C)C(=O)OC(CC)[C@@](C)(O)C(O)[C@H](C)C(=O)C(C)C[C@]2(C)O)OC(C)CC1N(C)C (stereo partly specified)	?	-1.4%	4.4%	?	6.8%	-0.8%
O=C(NCc1ccco1)/C(=C/c1ccco1)NC(=O)c1ccc(Br)o1	?	-20.8%	-5.1%	-9.5%	2.1%	-13.6%
CN(C)/C=C1\C(=O)N(c2ccc([N+](=O)[O-])cc2)N=C1c1ccccc1	17.8µM*	-4.5%	?	?	-2.7%	-7.8%
CCN(CC)c1ccc(/C=N/Nc2cccc(C)c2)c(O)c1	?	4.6%	2.3%	-23.2%	-5.1%	-1.8%
O=[N+]([O-])c1ccc(S(=O)(=O)Nc2ccc(-c3csc(-c4ccccc4)n3)cc2)cc1	?	0.3%	-7.4%	8.91µM*[quencher]	11.0%	-2.6%
Cc1noc(C)c1-c1ccc2ncnc(NCc3ccco3)c2c1	·	-1.1%	·	·	2.2%	·
COC(=O)c1ccccc1C[C@]1(C(=O)OC)C=C[C@H](C)[C@@H](c2ccccc2)N1C(=O)C(F)(F)F	-3.3%	-2.4%	-4.4%	-9.8%	6.4%	2.4%
CCOc1ccc(-n2nc3ccc(NC(=O)c4cccc(F)c4)cc3n2)cc1	?	5.2%	?	-5.9%	8.2%	·
COc1cc(NS(=O)(=O)c2ccc(C)cc2)c2ncccc2c1	-4.4%	-4.6%	8.1%	?	0.8%	9.3%
COc1ccc(OC)c(NC(=O)c2c(NCc3ccc(OC)c(OC)c3)sc3c2CCC3)c1	?	2.1%	-2.4%	?	3.6%	·
CC(=O)Nc1ccc(SCC(CC(C)C)N2CCN(CCc3ccccc3)CCC2=O)cc1 (stereo unspecified)	·	-2.0%	·	·	6.5%	·
SMILES	Tau fibril ThT	TexasRed fluor	Tau FP inhib	Tau fluor counter	TRb SRC2 PPI	RGS12 GoLoco inh
CCN(CC)C(=O)c1ccc(Nc2nnc(-c3ccc(C)c(S(=O)(=O)NC)c3)c3ccccc23)cc1	1.5%	-22.5%	-10.1%	-13.3%	-1.3%	·
COC(=O)C(NS(=O)(=O)CCl)C(C)C (stereo unspecified)	·	-1.1%	·	·	-8.6%	·
COc1ccc(-c2cc(C3CCN(c4ccc(C(C)=O)cc4[N+](=O)[O-])CC3)[nH]n2)cc1	3.55µM*	-3.8%	-6.3%	?	2.4%	3.8%
CCn1c2ccccc2c2cc(/C=N/NC(=O)c3cc(O)cc(O)c3)ccc21	-4.9%	-1.5%	-1.6%	-5.1%	5.5%	1.5%
Cc1cccc(C(=O)Oc2ccccc2/C=N/Nc2ccc([N+](=O)[O-])cc2)c1	?	6.2%	6.8%	3.98µM*[quencher]	-2.9%	2.4%
Nc1nc2ccc([N+](=O)[O-])cc2[nH]1	-5.8%	-12.3%	-2.4%	-7.1%	2.7%	-6.3%
COc1cc(O)c(C(=O)/C=C/c2ccc(O)c(OC)c2)c(OC)c1	1.78µM*	-1.8%	0.6%	-28.5%	-7.4%	54.3%
COc1cc(/C=C2/C(=O)NN(c3cccc(F)c3)C2=O)ccc1OC(=O)c1ccco1	?	2.0%	2.7%	-14.6%	-4.6%	-3.2%
C=CCCCCCCCCC=O	·	-0.7%[201 µM]	·	·	-4.6%[201 µM]	·
COc1ccc(/C=C/C(=O)c2cc3c(cc2N)OCO3)cc1	2.82µM*	-5.8%	-1.9%	15.8µM*[quencher]	2.8%	2.2%
CCCC(=O)Nc1ccc(-c2csc(N/N=C\c3ccncc3)n2)cc1	·	-5.5%	?	15.8µM*[quencher]	1.4%	-6.8%
Cc1c(Cc2ccccc2)sc(/N=C/c2c(O)ccc3ccccc23)c1C(N)=O	28.2µM*	-1.0%	?	31.6µM*[quencher]	3.9%	233.8%
N#Cc1cc2ccccc2nc1SCc1ccccn1	15.8µM*	0.3%	-7.2%	-27.5%	-7.0%	3.3%
C=Cc1ccc(C=C)cc1	·	-2.5%	·	·	1.2%	14.3%
Cc1ccc(Cl)cc1N1CCN(C(=O)c2cnc(N3CCOCC3)c3ccccc23)CC1	-14.8%	70.8µM*[quencher]	4.5%	-7.9%	-14.7%	·
Cc1nc(N2CCOCC2)c2nc(-c3ccccc3)n(CC(C)(C)CN(C)C)c2n1	1.8%	-4.6%	3.9%	-2.3%	1.7%	1.6%
Cc1cccc(OCC(=O)N=Nc2c(O)[nH]c3ccc([N+](=O)[O-])cc23)c1	3.98µM*	-2.5%	-7.2%	?	7.4%	-10.3%
Cn1c(=O)c(-c2cc(F)cc(F)c2)nc2cnc(N3CCNCC3)nc21	·	·	·	·	·	0.3%
O=C(/C=C\c1ccc(O)c(O)c1)O[C@@H](Cc1ccc(O)c(O)c1)C(=O)O	?	-4.4%	-5.2%	-24.5%	-5.3%	10µM*
